Source: PubChem BioAssay (National Center for Advancing Translational Sciences (NCATS))
Rows were chosen to be rich in hits. Some 5.5% of all compounds tested hit in one or more screens of this group.
RORg inh – qHTS for inhibitors of ROR gamma transcriptional activity; Nuclear receptor ROR-gamma (Mus musculus), P51450; Drosophila S2 Gal4-RORgamma UAS-luciferase reporter, 20 h; Potency, µM (titrated, usually from 53.6 µM), for the others: top-dose activity change, negative = inhibition, most hits filed as inhibitors; actives 5.4% (n = 310,000); also: % is scaled to controls: 0 for no effect and ±100 for the full control effect; nearly all actives have a fitted effect of over 60% in size
Target sequence (P51450 whole entry, looked up, the tested form may be a part): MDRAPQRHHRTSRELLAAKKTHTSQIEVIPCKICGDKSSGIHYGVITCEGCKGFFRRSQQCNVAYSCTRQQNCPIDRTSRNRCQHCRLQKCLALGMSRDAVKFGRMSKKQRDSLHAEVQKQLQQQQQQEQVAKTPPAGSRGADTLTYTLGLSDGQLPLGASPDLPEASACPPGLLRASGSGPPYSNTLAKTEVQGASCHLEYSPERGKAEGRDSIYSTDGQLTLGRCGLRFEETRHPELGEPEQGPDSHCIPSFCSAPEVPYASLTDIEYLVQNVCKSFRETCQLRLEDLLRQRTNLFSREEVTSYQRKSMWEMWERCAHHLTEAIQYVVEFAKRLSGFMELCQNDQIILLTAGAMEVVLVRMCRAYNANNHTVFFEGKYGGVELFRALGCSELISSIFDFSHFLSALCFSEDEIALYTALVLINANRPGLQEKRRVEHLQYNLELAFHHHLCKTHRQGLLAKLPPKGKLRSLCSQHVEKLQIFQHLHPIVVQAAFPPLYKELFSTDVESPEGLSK
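Read-out: Photinus luciferase luminescence; inhibitors lower reporter signal. Insect Schneider cells with Gal4-ROR gamma fusion under metallothionein promoter, UAS reporter; 700 uM final copper sulfate induction, 20 hr, ambient temperature.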
Chronic BCR inh – qHTS Assay to Find Inhibitors of Chronic Active B-Cell Receptor Signaling | actives 0.05% (n = 340,000) | ABC-DLBCL IkBa-CBG/CBR reporter, luminescence ratio, 4 h | Potency, µM (highest dose often 46.1 µM), inactives show top-dose activity change, negative = inhibition, hits mostly inhibitors | AID 493014, 2011; active = well fitted inhibition curve with a large enough effect in the signal ratio, with a control signal flat, not every such curve was filed as active; inconclusive = small, poorly fitted or top-dose-only effect, or effect the other way, or a change in a side signal; the % refers to the signal ratio;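 also: plate controls were basal doxycycline-induced cells for no effect and cells given 10 µM MG132 for full effect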
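TMD8 ABC-DLBCL cells carrying doxycycline-inducible green luciferase fused to IkappaBalpha plus unfused red luciferase were exposed to compounds (up to 46 uM) for 4 hrs at 37C. Activity came from the overlap-corrected green/red luminescence ratio.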
VP16 counter – VP16 counterscreen qHTS for inhibitors of ROR gamma transcriptional activity | Drosophila S2 Gal4-VP16 UAS-luciferase, luminescence, 20 h | actives 3.5% (n = 310,000) | Potency, µM (titrated, usually from 53.6 µM), without a hit: at the highest dose activity, negative = inhibition, most hits filed as inhibitors;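 also: Gal4-VP16 expression switched on by copper sulfate through the metallothionein promoter; % is scaled to controls: 0 for no effect and ±100 for the full control effect; nearly all actives have a fitted effect of over 50% in size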
Integrin act MD – qHTS for Activators of Integrin-Mediated Alleviation for Muscular Dystrophy | AID 624291, 2012 | Potency, µM (highest dose often 38.3 µM), for inactives: top-dose activation, hits mostly activators | alpha7betagal myoblasts, beta-gal FDG fluorescence, 48 h | actives 0.064% (n = 350,000);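 also: 100% = response of the positive control SU9516; nearly all actives have a fitted effect of over 60% in size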
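alpha7betagal+/- myoblasts (passage 13, 250/well) treated 48 h at 37C with compounds at 1:260 dilution of DMSO stock. Lysed, then beta-galactosidase activity read as FDG fluorescence (ex 480/em 540) after 30 min, with pre-read for autofluorescence.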
Mito fusion act – qHTS Assay for Small Molecule Inhibitors of Mitochondrial Division or Activators of Mitochondrial Fusion. actives 0.23% (n = 320,000). AID 485298, 2010. Potency, µM (top dose mostly 46.1 µM), inactives show at the top dose growth rescue (activation), hits mostly activators. S. cerevisiae fusion-defective mutant growth rescue, CellTiterGlo 48 h; also: % of control where 0% means no effect; nearly all actives have a fitted effect of over 45% in size
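Read-out: ATP-based luminescence (CellTiterGlo, 10 min ambient) reporting growth of fusion-defective ts yeast after 48 hours at 37C on glycerol/ethanol YPEG medium in the presence of compound.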
uPA generation – qHTS for Inhibitors of Cell Surface uPA Generation | cell surface uPA generation assay, qHTS | Potency, µM (doses to about 38.3 µM), inactives show at the highest dose activity change, negative = inhibition, usual class: inhibitors | actives 0.31% (n = 330,000) | AID 540303, 2011; active = well fitted inhibition curve with a large enough effect; inconclusive = small, poorly fitted or top-dose-only effect; inactive = no such curve, though single readings can be large or run the other way; tested in mouse RAW 264.7 cells; also: % is scaled to controls: 0 for no effect and ±100 for the full control effect; nearly all actives have a fitted effect of over 55% in size
* hit, by the source's call; [ ] = another dose, or the depositor's remark. Unless noted, calls follow the shape of the dose curve; as a rule, active = well fitted curve in the direction sought with a large enough effect; inconclusive = small, poorly fitted or top-dose-only effect, or another doubt; inactive = no such curve, though single readings can be large; an effect the other way counts as inactive or inconclusive. Potency is read from the fitted curve at half-maximal effect.

`O=C(O)/C=C/c1ccc(-c2cccc(C(F)(F)F)c2)o1` gave RORg inh 26%, Chronic BCR inh inconclusive, VP16 counter -12%, Integrin act MD inconclusive, Mito fusion act 1% and uPA generation 8%.
`CC1(C)CC(C)(O)N(Cc2ccccc2)C(=S)N1` (stereo not given) gave RORg inh 13µM*, Chronic BCR inh -22%, VP16 counter 16µM*, Integrin act MD -22%, Mito fusion act -6% and uPA generation -3%.
`NS(=O)(=O)c1ccc(NC(=S)NC2CCCC2)cc1` gave RORg inh -8%, Chronic BCR inh inconclusive, VP16 counter 2%, Integrin act MD 13%, Mito fusion act -2% and uPA generation 4%.
For CCOC(=O)c1ccc(NC(=S)NCc2ccccc2)cc1 the results were RORg inh 14µM*, Chronic BCR inh 19%, VP16 counter inconclusive, Integrin act MD -35%, Mito fusion act -17% and uPA generation -1%.
`O=c1c2c(nc3c(-c4cccc(Br)c4)c[nH]n13)CCCC2` gave RORg inh 2.5µM*, Chronic BCR inh -5%, VP16 counter 3.2µM*, Integrin act MD 16%, Mito fusion act 4% and uPA generation 2%.
For Cc1cccc(/C=N/NC(=O)c2cc3c(s2)-c2ccccc2CC3)c1 the results were RORg inh -43%, Chronic BCR inh inconclusive, VP16 counter 4%, Integrin act MD -18%, Mito fusion act 11µM* and uPA generation -5%.
Screening CCCn1c(=S)[nH]c2cc(C(=O)N3CCN(c4ccc(F)cc4)CC3)ccc2c1=O returned Integrin act MD -14%.
For C=CCOc1ccccc1/C=N/NC(=O)Cc1ccc(C)cc1 the results were RORg inh 11µM*, Chronic BCR inh -4%, VP16 counter inconclusive, Integrin act MD -28%, Mito fusion act -2% and uPA generation -21%.
For C=C1CCN(C(CC(C)C)C(=O)NCCCc2ccccc2)S(=O)(=O)c2ccccc21 (stereo not given) the results were RORg inh inconclusive and VP16 counter -14%.
For CC(=O)NC(C)CCc1ccccc1 (stereo not given) the results were RORg inh -12%, Chronic BCR inh 2%, VP16 counter -1%, Integrin act MD 6%, Mito fusion act -4% and uPA generation -6%.
For CC1Cc2ccccc2N1C(=S)NC(=O)c1ccc(Cl)cc1Cl (stereo not given) the results were RORg inh 0.35µM*, Chronic BCR inh inconclusive, VP16 counter 0.71µM*, Integrin act MD -33%, Mito fusion act inconclusive and uPA generation inconclusive.
CC(=O)c1cccc(NC(=O)CSc2nnc3ccc(-c4ccc(Br)cc4)nn23)c1 was read as Chronic BCR inh -15%.
Screening COc1cccc2cc(C(=O)Nc3ccccc3C)/c(=N/O)oc12 returned RORg inh 0%, Chronic BCR inh inconclusive, VP16 counter 1%, Integrin act MD -67%, Mito fusion act -4% and uPA generation -11%.
For CCOc1ccc2nc(NC(=S)N(C)C)sc2c1 the results were RORg inh 1µM*, Chronic BCR inh inconclusive, VP16 counter 1.8µM*, Integrin act MD -10%, Mito fusion act 4% and uPA generation 1%.
For NC(N)=NC1=NC(=O)C(Cc2ccccc2)S1 (stereo not given) the results were RORg inh -5%, Chronic BCR inh inconclusive, VP16 counter 6%, Integrin act MD 0%, Mito fusion act 6% and uPA generation 1%.
For Fc1ccc(/C=N/NC2=Nc3cccc4cccc2c34)cc1 the results were RORg inh 1.1µM*, Chronic BCR inh inconclusive, VP16 counter inconclusive, Integrin act MD 18%, Mito fusion act 6% and uPA generation -3%.
O=c1c(-c2ccc(F)cc2)nc2cnc(N3CCNCC3)nc2n1-c1ccccc1 was read as RORg inh -40% and VP16 counter -13%.
CCCNC(=O)C(Cc1ccccc1)NC(=O)c1ccccc1 (stereo not given) was read as Chronic BCR inh -1%, Integrin act MD 11%, Mito fusion act -2% and uPA generation 6%.
CSc1ccc(C2C(C#N)=C(N)Oc3c2ccc(=O)c2c(C)oc(C)c32)cc1 (stereo not given) was read as RORg inh 6.3µM*, Chronic BCR inh inconclusive, VP16 counter inconclusive, Integrin act MD -31%, Mito fusion act 2% and uPA generation -9%.
`COc1cc2c(cc1OC)C(C)N(C(=O)c1ccc(C)o1)CC2` (stereo not given) gave RORg inh -11%, Chronic BCR inh -15%, VP16 counter 3%, Integrin act MD -24%, Mito fusion act -3% and uPA generation -8%.
For O=C(Nc1nc2ccccc2n1CCN1CCCC1)C1CCCCC1 the results were RORg inh 7.1µM*, Chronic BCR inh -1%, VP16 counter 10µM*, Integrin act MD 1%, Mito fusion act -1% and uPA generation 4%.
CCCCC(CC(O)COCCC)c1n[nH]c(=S)n1-c1ccccc1 (stereo not given) was read as RORg inh 11µM*, Chronic BCR inh 0%, VP16 counter inconclusive, Integrin act MD -20%, Mito fusion act -2% and uPA generation -9%.
Screening CCN(CC)CCCNc1ccc2ncn3c4ccc(O)cc4c(=O)c1c23 returned Integrin act MD -21% and uPA generation -8%.
Screening CSc1cccc(NC(=S)N(CCC(C)C)C2CCN(C(C)C)CC2)c1 returned RORg inh 13µM*, Chronic BCR inh -1%, VP16 counter inconclusive, Integrin act MD 0%, Mito fusion act -7% and uPA generation -2%.
Screening O=C(CC1C[C@H](C(=O)N2CCOCC2)[C@@]2(CCC3CCCC3)c3[nH]c4ccccc4c3CCN2C1=O)NCC12CC3CC(CC(C3)C1)C2 (stereo not given in full) returned Chronic BCR inh -2%, Integrin act MD -29% and uPA generation 17%.
For Cc1cccc(-n2c(-c3ccncc3)n[nH]c2=S)c1 the results were RORg inh inconclusive, Chronic BCR inh 0%, VP16 counter -21%, Integrin act MD 24%, Mito fusion act 0% and uPA generation 5%.
